# From PubChem BioAssay AID431 (Sanford-Burnham Center for Chemical Genomics, 2006)
# The whole screen tested about 63,000 compounds, of which about 1,100 (1.7%) were called active. Many of the other results were omitted from the sample, so actives are more common in it than they were. Results with a measured potency or affinity are listed apart. A number with no mark means an inactive call.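 The calls were made as follows: active = compounds whose percent cytotoxicity in the single-dose primary screen, scaled between solvent and toxic-drug controls, exceeds 50; inactive = the rest.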
# Assay: cytotoxicity in KRAS-transformed pancreatic duct cells, primary screen, cell-based, fluorescence, HTS (AID 431);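 also: 0% = DMSO solvent wells and 100% = doxorubicin-treated wells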
# Details: HPDE-C7K KRASV12 cells, Alamar Blue viability, 48 h; at 10 µM; stronger effect = higher value
row,Structure (SMILES),cytotoxicity
1,Cc1nc2sc3c(c2c2nnc(SCC(=O)NCc4ccco4)n12)CCCC3,5.1%
2,C=CCn1c(N)nc2ccccc21,-9.7%
3,CCOc1ccc(Cl)cc1S(=O)(=O)n1nnc2ccccc21,4.6%
4,O=C(O)c1ccccc1C(=O)N1CCN(c2cccc(Cl)c2)CC1,0.5%
5,Cc1noc(C)c1CSc1nc2ccccc2nc1NS(=O)(=O)c1ccc(Cl)cc1,64.6% (active)
6,O=C(Nc1ccc(N2CCN(Cc3ccccc3Cl)CC2)cc1)c1cccnc1,16.7%
7,O=C(CSc1nnc(Cc2ccccc2)o1)N1CCc2ccccc21,-9.6%
8,N[C@@H](Cc1ccc(O)c(I)c1)C(=O)O,-4.9%
9,CCS(=O)(=O)N1CCCC(C(=O)NCc2ccccc2Cl)C1 (stereo unspecified),14.1%
10,COc1ccc(-c2nnc(SCC(=O)N3CCCCC3)o2)cc1OC,-0.7%
11,Cn1c(-c2ccc3c(c2)OCO3)cnc1NCc1cccc(Cl)c1,63.6% (active)
12,CCOC(=O)c1[nH]c(C)c(C(=O)Nc2ccccc2F)c1C,37.9%
13,O=C(NC1CCCCC1)C(c1ccccc1F)N(Cc1ccco1)C(=O)Cn1nnc2ccccc21 (stereo unspecified),65.1% (active)
14,C[C@]12CC[C@@H]3c4ccc(OC(=O)c5ccccc5)cc4CC[C@H]3[C@@H]1CC[C@@H]2O,54.4% (active)
15,CN(C)c1nc(SCCOC(=O)Nc2ccccc2)nc(N(C)C)n1,16.1%
16,COC(=O)Nc1ccc(S(=O)(=O)N2CCN(C)CC2)cc1,10.6%
17,CCCCN1Cc2cc(C(=O)c3cc(F)ccc3O)cnc2NC1=O,6.7%
18,CCCCn1c(SCC(=O)OCC)nc2c1c(=O)[nH]c(=O)n2C,2.4%
19,CCC(=O)Nc1ccc(OC)cc1OC,-5.2%
20,Cc1ccccc1Cn1c(=O)n(CCCC(=O)NCc2ccco2)c(=O)c2ccccc21,-20.6%
21,c1nc(N2CCN(Cc3ccc4c(c3)OCO4)CC2)c2[nH]cnc2n1,-0.7%
22,COc1ccc2[nH]c3c(N4CCN(Cc5ccc6c(c5)OCO6)CC4)ncnc3c2c1,53.7% (active)
23,Cc1noc(C)c1COC(=O)C1CC(O)CN1S(=O)(=O)c1ccc(Cl)cc1 (stereo unspecified),-5.6%
24,O=S(=O)(NCc1cn2ccsc2n1)c1ccc2c(c1)OCCO2,4.2%
25,CCC(C)OC(=O)c1[nH]c2c(c1C)C(=O)CC(c1ccc(N(C)C)cc1)C2 (stereo unspecified),4.6%
26,C=CCSC1=N/C(=C\C=C\c2ccco2)C(=O)S1,33.1%

row,Structure (SMILES),cytotoxicity
1,Cc1ccc(Cl)cc1NC(=O)c1ocnc1C,0.3%
2,CCCc1nc(NCc2ccco2)c(C#N)c2c1COC(C)(C)C2,1.1%
3,Nc1nonc1C(=O)NCCNC(=O)c1ccccc1F,2.3%
4,CCN1C(=O)C2C(c3ccc(O)c(OC)c3)NC(C)(C(=O)OC)C2C1=O (stereo unspecified),9.8%
5,N#Cc1c(NC(=O)c2ccc(Br)o2)n(-c2ccccc2)c2nc3ccccc3nc12,58.7% (active)
6,COc1ccc(-c2c3c(=O)n(C)c(=O)n(C)c3cn2Cc2ccccn2)cc1,7%
7,Clc1ccccc1CNc1ncnc2nc[nH]c12,-10.1%
8,CCOC(=O)N1CCN(c2nc(C)c3c(n2)CC(C)CC3=O)CC1 (stereo unspecified),-14.7%
9,CCOC(=O)c1c(CN2CCN(C)CC2)n(C)c2cc(Br)c(OC)cc12,-8.5%
10,C=CCn1c(N)c(C(=O)OC(C)CC)c2nc3ccccc3nc21 (stereo unspecified),24.5%
11,[O-][n+]1onc2c1CCc1nnc(-c3ccccc3)cc1-2,8.2%
12,COc1ccc(C(=O)c2sc(NC(C)C)nc2N)cc1OC,-12.6%
13,Cc1ccc(C(=O)CSC2=C(C#N)C(c3ccco3)C3=C(CC(C)(C)CC3=O)N2)cc1 (stereo unspecified),18.2%
14,CCCC(=O)N1CCN(c2ccc(C(=O)c3ccc(OC)c(Br)c3)cc2F)CC1,62.5% (active)
15,CCC1CCCCN1S(=O)(=O)c1ccc(C(=O)Nc2nnc(-c3cccs3)o2)cc1 (stereo unspecified),11.8%
16,Nc1c(C(=O)N2CCCCC2)sc(=S)n1-c1ccccc1,-4.9%
17,O=C(CN1C(=O)COc2ccccc21)N(Cc1cccnc1)Cc1cccc(F)c1,-1.8%
18,COc1ccc(-c2cc(C(F)(F)F)nc(SCC(=O)Nc3cc(C)on3)n2)cc1,-11.8%
19,Cc1nc(SCC(=O)O)c2oc3ccccc3c2n1,-10.8%
20,Cc1ccc(C)c(N(CC(=O)NCc2ccc3c(c2)OCO3)C(=O)CCC(=O)Nc2ccccn2)c1,-28%
21,Cc1cc(Nc2ccccc2C(=O)O)nc2nc3ccccc3c(=O)n12,-5.3%
22,CCOc1ccc(-c2[nH]ncc2Oc2ccccc2OCC)c(O)c1,55.7% (active)
23,O=C(NCc1ccco1)N1c2ccccc2Sc2ccccc21,7.5%
24,Cc1ccc(-n2ncc(C(=O)N3CCc4ccccc4C3)c2NC(=O)c2ccco2)cc1C,80.3% (active)
25,CCOc1ccc(N2CC(=O)SC2=S)cc1,-11.8%
26,O=C(NC1CCCCC1)N1CCCCCCC1,-4.9%

row,Structure (SMILES),cytotoxicity
1,CCOc1ccc(C)cc1S(=O)(=O)N1CCCCC1,7.7%
2,COC(=O)c1coc(-c2ccc(C)cc2)c1C(=O)OC,-19.4%
3,FC(F)(F)c1cccc(N2CCN(Cc3cccnc3)CC2)c1,21.8%
4,O=C(Nc1c(C(=O)O)oc2ccc(Br)cc12)c1ccccc1,31.7%
5,CCN(CC)C(=O)CSC1=C(C#N)C(c2ccco2)C(C(=O)OCCOC)=C(C)N1 (stereo unspecified),-15.8%
6,CCS(=O)(=O)N1CCN(c2ccccc2F)CC1,-12.1%
7,CCOC(=O)N1CCN(Cc2nc(-c3ccccc3)no2)CC1,11.5%
8,Cc1ccccc1Cn1ccc(NC(=O)c2cnn3c(C(F)(F)F)cc(-c4ccco4)nc23)n1,42.2%
9,O=C(Nc1nnc(-c2cccs2)o1)c1cccc(Oc2ccccc2)c1,35.3%
10,CS(=O)(=O)Nc1cccc2cccnc12,14.8%
11,COc1cccc(-c2nc(CS(=O)(=O)CC(=O)NCCC(C)C)c(C)o2)c1,2.6%
12,Cc1ccc2nc3sc(C(=O)N4CCOCC4)c(N)c3cc2c1,5.9%
13,CCN(CC)S(=O)(=O)c1ccc2oc(C(=O)N3CCCCCC3)c(C)c2c1,7.8%
14,Cc1cccc(COc2ccc(/C(O)=C3\C(=O)C(=O)N(CCN(C)C)C3c3ccncc3)cc2)c1 (stereo unspecified),0.7%
15,O=C(CSc1n[nH]c(-c2ccncc2)n1)NC1CCS(=O)(=O)C1 (stereo unspecified),-7.5%
16,C/C(Cl)=C\Cn1c(N2CCCCCC2)nc2c1c(=O)n(C)c(=O)n2C,12%
17,COc1ccc2c(c1)Sc1ccccc1N2CCN(C)C,27.8%
18,Cc1cc(C)c2ccc(C)[n+]([O-])c2c1O,-6.5%
19,Cc1ccc2c(c1)nnn2C1CCN(CC(=O)Nc2ccc3c(c2)OCCO3)CC1,-7.5%
20,O=C(Nc1ccccc1N1CCN(C(=O)c2ccc(Cl)cc2)CC1)c1cc2ccccc2o1,13.1%
21,O=C(NCc1ccc2c(c1)OCO2)c1cccc(Cl)c1,3.6%
22,O=C(Nc1ccc2nc(-c3ccccc3)oc2c1)c1ccco1,71.7% (active)
23,Cc1ccc(O)c(-c2cc(C(=O)Nc3ccc(S(=O)(=O)N4CC(C)OC(C)C4)cc3)[nH]n2)c1 (stereo unspecified),-13.4%
24,COc1ccc(C(=O)c2ccc(OC)c(OC)c2)cc1OC,-8.4%
25,COc1ccc2c(c1)c1ncnc(N3CCN(Cc4ccc5c(c4)OCO5)CC3)c1n2C,43.1%
26,CCCCn1cnc2sc3c(c2c1=N)CCCC3,-7.6%

row,Structure (SMILES),cytotoxicity
1,CC(C)(O)c1cc(=O)sc2nc3ccccc3n12,-10.2%
2,O=C(CSc1nnnn1-c1ccc2c(c1)CCC2)NCc1cccs1,13.2%
3,Fc1ccc(-c2ccc(-c3nn4c(-c5ccco5)nnc4s3)o2)cc1,83.7% (active)
4,CCOC(=O)c1cccc(C(=O)OCC)n1,-5.9%
5,O=S1(=O)C=C(SCCN2CCCCC2)c2ccccc21,6.2%
6,COc1cc2c(cc1OC)C(c1cc(OC)c(OC)c(OC)c1)NCC2 (stereo unspecified),7.4%
7,COC(=O)c1ccc(C(=O)OC)c(NC(=O)CSc2nc(-c3ccco3)cc(C(F)(F)F)n2)c1,-21.1%
8,Cc1c(NC(=O)Nc2ccc(Cl)c(Cl)c2)c(=O)n(-c2ccccc2)n1C,70.7% (active)
9,CCOC(=O)N1CCN(C(=O)COc2ccc(S(=O)(=O)NC3CCCCC3)cc2C)CC1,-6.6%
10,CSC1=C(C#N)C(c2ccc(Cl)cc2)C2=C(CC(C)(C)CC2=O)N1 (stereo unspecified),2.7%
11,O=C(Nc1cccnc1N1CCOCC1)c1ccco1,-0.2%
12,CCSc1nnc(NC(=O)c2ccc(C)o2)s1,-3.8%
13,COc1cccc(C(=O)c2sc(NC(C)C)nc2N)c1,72.7% (active)
14,CC(=O)Oc1ccc(N(C(C)=O)S(=O)(=O)c2cccs2)cc1,8.2%
15,CN1CCN(c2ccc(NC(=O)c3ccccc3Br)cc2)CC1,2.5%
16,COc1ccccc1N1CCN(CCC(=O)Nc2ccc3c(c2)OCO3)CC1,7.5%
17,CCn1c(SCC(=O)NCc2cccs2)nnc1-c1ccncc1,-3.4%
18,OC(Cn1cncn1)c1ccc(Cl)cc1Cl (stereo unspecified),1.1%
19,COCCNS(=O)(=O)c1ccc2c(c1)C(=O)c1cc(S(=O)(=O)NCCOC)ccc1-2,-5.8%
20,COc1cccc(C2=CC(c3ccc(N(C)C)cc3)n3ncnc3N2)c1 (stereo unspecified),-1.1%
21,CCOc1ccccc1Nc1nnc(SCc2ccc(C(=O)OC)o2)s1,57.3% (active)
22,COC(=O)Cc1csc(N)n1,-19.5%
23,CCOc1ccc(S(=O)(=O)Nc2cccc(Cl)c2)cc1,65% (active)
